MEX-5 binding: MEX-5 zinc finger RNA-binding disruptors – biochemical, C. elegans, fluorescence polarization, MLPCN library, primary screen; Zinc finger protein mex-5 (Caenorhabditis elegans), Q9XUB2; MEX-5/FITC-TCR2 RNA binding; hits give low values; activity score (negative = inhibition of binding), % at 10 µM; 300,000 tested, 0.38% active; AID 1832, 2009;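 active = inhibition past about -25% in most replicates, and total fluorescence under double the plate's negative control median, limit read from the data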;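 note: 0% = DMSO and -100% = 5 µM competing unlabeled TCR2 RNA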
eLon inh: inhibitors of E. coli Lon protease, primary screen, biochemical, fluorescence polarization | purified E. coli Lon protease | inhibition, % at 7.94 µM | P0A9M0 | 360,000 tested, 0.42% active | AID 602123, 2011; in the data active = inhibition above about 13%, passing the limit was not always enough;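 note: 0% = enzyme with probe and DMSO and 100% = no enzyme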
MCL1 BIM primary: inhibitors of MCL1 binding to BIM-BH3, primary screen, biochemical, fluorescence polarization; AID 2057, 2009; Induced myeloid leukemia cell differentiation protein Mcl-1 (Homo sapiens), Q07820; inhibition, % at 10.9 µM; 320,000 tested, 0.68% active; GST-MCL1 / FITC-Bim-BH3 fluorescence polarization;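 active = inhibition above the mean inhibition of all tested compounds plus 3 SD, set per campaign, cut at about 40% in these data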;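 note: 0% = DMSO wells and 100% = unlabeled Bim-BH3 peptide control; higher means more loss of mP so more displacement of Bim peptide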
EBV gp42 block: Epstein-Barr virus gp42 inhibitors, primary screen, biochemical, uHTS, fluorescence polarization. Glycoprotein 42 (Epstein-Barr virus (strain AG876)), Q1HVG2. Fluorescence polarization binding assay, mP read-out. inhibition, % (tested at 21.74 µM). 220,000 tested, 0.42% active. AID 1085, 2008; in the data active = inhibition above about 50%
GLD-1 RNA inh: GLD-1/TGE RNA complex disruptors, primary screen, biochemical, fluorescence polarization. purified GLD-1 + fluorescein TGE RNA. inhibition, % at 5.96 µM. AID 2280, 2010. 320,000 tested, 0.44% active;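 active = percent inhibition above a per-plate cutoff, the plate mean of test compounds plus 3 SD, cut at about 30% in these data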;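 note: 0% = DMSO wells with GLD-1 and probe and 100% = wells lacking GLD-1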
BCLXL inh: inhibitors of human Bcl-xL, primary screen, biochemical, fluorescence polarization, HTS. GST-Bcl-xL / FITC-Bim BH3 peptide fluorescence polarization. 320,000 tested, 0.7% active. inhibition, % at 10.9 µM. Bcl-2-like protein 1 (Homo sapiens), Q07817. AID 2129, 2009;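 active = inhibition above the mean of all tested compounds plus 3 SD, cutoff set per campaign, cut at about 30% in these data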;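 note: 0% = DMSO wells and 100% = unlabeled Bim-BH3 peptide competitor; inhibitors lower millipolarization by displacing the labeled peptide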
Target sequence (Q07817 whole entry, looked up): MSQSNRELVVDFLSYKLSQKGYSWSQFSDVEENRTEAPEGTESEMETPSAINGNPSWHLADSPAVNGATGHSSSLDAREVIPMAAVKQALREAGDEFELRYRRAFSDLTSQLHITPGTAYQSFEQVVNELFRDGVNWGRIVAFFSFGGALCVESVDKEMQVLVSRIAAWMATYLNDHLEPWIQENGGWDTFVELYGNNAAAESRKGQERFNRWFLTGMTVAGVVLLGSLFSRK
Starred values were filed as active, the others as inactive; u = inconclusive; x = not tested or not shown. The list is not random: actives were taken first. Their share in the collection is about 1.5%.

SMILES	MEX-5 binding	eLon inh	MCL1 BIM primary	EBV gp42 block	GLD-1 RNA inh	BCLXL inh
COc1ccc(NC(=O)CN(C)C(=O)c2cc3c(s2)CCCCC3)cc1	-1	-19	-1	x	0	2
COC(=O)CN1C(=S)N(c2ccc(OC)cc2)C(=O)/C1=C/c1ccc(N2CCOCC2)cc1	-7	-278	-163	75*	-47	-84
COc1ccc(CCNC(=O)COc2nsnc2N2CCOCC2)cc1OC	-4	-8	-1	82*	6	5
CCOC(=O)C1=C(c2ccccc2)N=c2s/c(=C\c3cc(OC)c(OC)c(OC)c3)c(=O)n2C1c1cccs1 (stereo not drawn)	-9	-8	27	-5	4	35*
Cn1cc(/C=C/c2cc[n+](C)cc2)c2cc(F)ccc21	u	-318	3	x	77*	28
CCCNC(=O)CN1C(=O)COc2ccc(S(=O)(=O)N3CC(C)CC(C)C3)cc21 (stereo not drawn)	0	1	9	x	2	2
Cc1ccc(F)c(S(=O)(=O)NC(=O)C2(C)CCN2C(=O)Cc2ccccc2Cl)c1 (stereo not drawn)	x	0	x	x	x	x
Cc1ccc(-n2c(C)cc3c2CCCC3=O)cc1	-3	5	34	-17	17	31*
COc1ccc(Cn2cc3c(-c4ccc(F)cc4)nnc-3c3cc(OC)c(OC)cc32)cc1	x	-14	36	-41	0	47*
CCC1=[N+](C)CCn2c(C)ccc21	0	3	-18	-29	-10	-11
C[C@@H]1CN([C@H](C)CO)C(=O)CCCn2cc(nn2)CO[C@H]1CN(C)C(=O)c1cc(-c2ccccc2)on1	x	-4	x	x	x	x
Cc1ccccc1OC1C(=O)N(CC2CCCO2)C1c1ccc2c(c1)OCO2 (stereo not drawn)	-3	-2	5	-8	4	100*
CCOc1ccc(S(=O)(=O)Nc2cc(Sc3ncn[nH]3)c3oc(=O)sc3c2)cc1	-34*	x	10	-1	-1	-3
Cn1c(=O)c2c(nc(Oc3ccccc3Br)n2C)n(C)c1=O	-2	0	x	x	x	x
COc1ccc(-n2cccc2/C=C2\C(=N)N3N=C(C(C)C)SC3=NC2=O)cc1	0	-14	11	6	-5	4
C=CCN(C(=O)c1ccc2snnc2c1)c1ccccc1	-1	-10	3	x	-7	2
CCc1oc(C(=O)O)cc1CN(CC)CC	-1	0	9	-9	2	9
COc1cccc(Nc2nc3ccccc3nc2NS(=O)(=O)c2cccs2)c1	-7	3	2	16	1	6
Cc1ccc(S(=O)(=O)Nc2nc3ccccc3nc2Nc2cccc(S(=O)(=O)N3CCCC3)c2)cc1	-3	1	35	56*	14	37*
CC(C)(CO)NC(=O)c1ccc2nc(Cc3cccc(Cl)c3)oc2c1	2	-7	0	x	10	2
N#Cc1cc2ccccc2nc1SCC(=O)Nc1ccc(S(=O)(=O)N2CCCC2)cc1	3	-19	-26	-23	45*	-12
CC(C)(C)c1ccc(C2C(C(=O)c3ccco3)=C(O)C(=O)N2CC2CCCO2)cc1 (stereo not drawn)	-2	0	2	x	-1	6
C(=N\Nc1nc2ccccc2[nH]1)/c1ccccn1	-42*	0	x	-2	x	x
Cc1ccc(CNC(=O)/C(C#N)=C/c2ccc(C)s2)cc1	-2	-2	2	-6	-2	4
COc1ccc(C=NCCC2(O)CC(C)N(C)CC2C)cc1 (stereo not drawn)	-10	4	41*	-5	7	31*
Cn1c(/N=C/c2c(O)ccc3ccccc23)nc2ccccc21	x	3	34	157*	5	36*

Screening results: PubChem, several laboratories
